Rows were chosen to be rich in hits. Some 7.1% of all compounds tested hit in one or more screens of this group.
ATXN viability: reduces viability in counter-screen for ATXN expression inhibitors. S2 cells (HEK-293 line with an ATXN2-luciferase reporter) viability, CellTiter-Fluor protease fluorescence, 24 h. hit rate 0.49% among 400,000. Potency, µM (top dose mostly 56.7 µM), actives largely listed as cytotoxic; further: nearly all actives have a fitted effect of over 40% in size
IL-1B inflam inh: inhibitors of inflammasome signaling (IL-1 beta secretion) | THP-1 LPS/ATP IL-1B secretion, AlphaLISA, 16 h; hits give low values | activity change, % at 57.5 µM | hit rate 4.7% among 360,000 | AID 743279; in the data active means activity change below about -50%; inconclusive means mostly about -30% to -49%
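THP-1 cells pretreated 1 hr with compounds (up to 57.5 uM final), then stimulated with LPS (250 ng/mL final) plus ATP (1.25 mM final); secreted IL-1B measured by AlphaLISA after 16 hr, decreased signal indicating inhibition.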
ATXN2 expr inh: inhibitors of ATXN2 expression | HEK-293 ATXN2-luciferase reporter, luminescence, 24 h | Potency, µM (top dose mostly 57 µM), actives largely listed as inhibitors | hit rate 0.72% among 360,000 | AID 1745845; further: nearly all actives have a fitted effect of over 55% in size
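qHTS (up to 57 uM final) was run with 24 h compound exposure of reporter cells at 37 °C. Each well was multiplexed: SteadyGlo luminescence measured ATXN2-luciferase expression after a fluorogenic Gly-Phe-AFC viability readout (25 uM final).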
PINK1 modulator: modulators of PINK1 expression. Potency, µM (titrated, usually from 76.6 µM), usual class: activators. AID 624263. hit rate 0.2% among 410,000. PINK1 immunofluorescence, high-content cytometry, 24 h; active means well fitted activation curve with a large enough effect; inconclusive means small, poorly fitted or top-dose-only effect; cell line not stated here; further: nearly all actives have a fitted effect of over 65% in size
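Readout is PINK1 immunofluorescence, quantified alongside mitochondrial, cell and nuclear markers by laser-scanning microplate cytometry. Cells from a stable line were exposed to compound titrations (5 concentrations) for 24 hours, with CCCP controls.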
MCF10A rereplic: inducers of DNA re-replication in MCF 10A breast cells | Potency, µM (top dose mostly 46.1 µM), most hits filed as activators | AID 624296 | hit rate 2.9% among 350,000 | MCF 10A DNA re-replication, Hoechst nuclear intensity, 48 h; further: nearly all actives have a fitted effect of over 50% in size
SW480 rerep: induces DNA re-replication in SW480 colon adenocarcinoma cells; SW480 DNA re-replication, Hoechst DNA content imaging, 48 h; hit rate 1.8% among 340,000; Potency, µM (titrated, usually from 46.1 µM), most hits filed as activators; AID 624297; further: nearly all actives have a fitted effect of over 55% in size
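Cells (250 per well) received 23 nL compound or DMSO by pin tool and were kept 48 hr at 37 C, 5% CO2. Nuclei were then stained with Hoechst for 40 min and scanned for DNA content.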
Large screens that a line does not name were inactive; ! = not active in a repeat. Unless noted, the call rests on the fitted dose curve; in most records, active means well fitted curve in the direction sought with a large enough effect; inconclusive means small, poorly fitted or top-dose-only effect, or another doubt; inactive means no such curve, though single readings can be large; an effect the other way counts as inactive or inconclusive.

COC(=O)C(Cc1ccccc1)NC(=O)c1cc(=O)[nH]c2ccccc12 (centres undefined)	IL-1B inflam inh -102.6
O=C(O)c1cccc(NC(=O)c2cccc(NC(=O)C3CCCO3)c2)c1 (centres undefined)	ATXN2 expr inh 8.9µM
CC1CCN(CCOCCOc2ccccc2-c2ccccc2)CC1	ATXN viability inconclusive, IL-1B inflam inh inconclusive, MCF10A rereplic inconclusive
Cn1c(=O)n(-c2ccc(F)c(Cl)c2)c(=O)c2sc3ccccc3c21	ATXN viability inconclusive (no result: IL-1B inflam inh, MCF10A rereplic, SW480 rerep)
O=C(CNC(=O)C1CCCCC1)OCC(=O)c1ccc([N+](=O)[O-])cc1	none (no result: ATXN viability, IL-1B inflam inh, ATXN2 expr inh, MCF10A rereplic, SW480 rerep)
COc1ccc(OC)c2c1C(=O)CC2C (centres undefined)	IL-1B inflam inh inconclusive (no result: ATXN2 expr inh, MCF10A rereplic, SW480 rerep)
O=C(Cn1c(=O)n(CCc2ccccc2)c(=O)c2cccnc21)Nc1ccc(F)cc1	none (no result: IL-1B inflam inh, MCF10A rereplic, SW480 rerep)
CCOC(=O)c1c(-c2ccc(F)cc2)csc1NC(=O)CCN1CCOCC1	ATXN viability inconclusive
CC(C)(C)CC(=O)Nc1ccc(Nc2ccccc2)cc1	IL-1B inflam inh -61.7, MCF10A rereplic inconclusive
CCOc1cc(/C=C2\C(=O)ON=C2c2ccccc2)cc(Br)c1O	ATXN viability inconclusive, IL-1B inflam inh -104, ATXN2 expr inh inconclusive, MCF10A rereplic 9.2µM, SW480 rerep inconclusive
Cc1ccc(C(=O)NC(=C(Cl)Cl)S(=O)(=O)c2ccc(C)cc2)cc1	IL-1B inflam inh -103.9, MCF10A rereplic 13µM, SW480 rerep inconclusive
COC(=O)c1ccc(CCc2cc(O)c(Br)cc2O)cc1	ATXN viability inconclusive, IL-1B inflam inh -79, ATXN2 expr inh inconclusive, PINK1 modulator inconclusive, MCF10A rereplic inconclusive, SW480 rerep inconclusive
O=C1N/C(=N\N=C\c2cccnc2)SC1Cc1ccc(SC(F)F)cc1 (centres undefined)	ATXN viability inconclusive, ATXN2 expr inh 13µM, MCF10A rereplic inconclusive
CSc1ncc(Cl)c(C(=O)N(Cc2ccc(C(C)C)cc2)C2CCS(=O)(=O)C2)n1 (centres undefined)	none (no result: IL-1B inflam inh, MCF10A rereplic, SW480 rerep)
COc1cccc(CN(C)C(=O)c2ccc(Cl)c(S(=O)(=O)N3CCCCCC3)c2)c1OC	IL-1B inflam inh -53.3
CCOC(=O)CSc1nc2c(sc(=S)n2-c2ccccc2OC)c(=O)n1Cc1ccco1	none
O=C(N1CCN(Cc2ccc3c(c2)OCO3)CC1)C12CC3CC(CC(C3)C1)C2	IL-1B inflam inh -85 (no result: PINK1 modulator)
CCN=c1scc(-c2ccco2)n1/N=C/c1ccc(O)cc1	MCF10A rereplic 23.1µM
CC(=O)N1CCC2(CC1)C/C(=N\NC(=S)Nc1ccccc1F)c1cc(O)ccc1O2	IL-1B inflam inh -76, MCF10A rereplic inconclusive, SW480 rerep inconclusive
CCc1nn(CC(=O)N(CC)Cc2ccccc2)c(=O)c2cc3occc3n12	none (no result: IL-1B inflam inh, MCF10A rereplic, SW480 rerep)
CCc1nc2ccc(C(=O)NC(C)(C)C)cn2c1N(CC)Cc1cccc(Br)c1	ATXN viability inconclusive, IL-1B inflam inh -58.0 (no result: MCF10A rereplic, SW480 rerep)
O=C(Nc1ccc(Cl)cc1)/C(=C/c1cccc(O)c1)c1nc2ccccc2s1	IL-1B inflam inh -100.8, ATXN2 expr inh 8.91µM, MCF10A rereplic 4.11µM, SW480 rerep 20.6µM (no result: ATXN viability)
CCc1cccc(NC(=O)Cn2c(=O)n(CC(=O)NCCc3ccccc3)c(=O)c3ccccc32)c1	none (no result: IL-1B inflam inh, MCF10A rereplic, SW480 rerep)
Cc1cc(C)c2cc(CN(Cc3ccc4c(c3)OCO4)Cc3nnnn3Cc3ccco3)c(=O)[nH]c2c1	IL-1B inflam inh -62, MCF10A rereplic inconclusive
Nc1ccc2nc(SCc3ccc([N+](=O)[O-])cc3)sc2c1	none
CCn1c(-c2ccccc2F)nc2cc(C(=O)N3CCNC(=O)C3CC(=O)OC)cc(NC(C)=O)c21 (centres undefined)	none (no result: IL-1B inflam inh, ATXN2 expr inh, MCF10A rereplic, SW480 rerep)
Cc1nc(SCC(=O)Nc2ccccc2)c2oc3ccccc3c2n1	ATXN viability inconclusive, MCF10A rereplic 12µM
CCCCCCCCCCCCCCCCn1cc[n+](C)c1	ATXN viability 20µM, IL-1B inflam inh -95.6, ATXN2 expr inh 14.1µM!, MCF10A rereplic 20.6µM, SW480 rerep inconclusive
CC(C)(O)[C@@H]1CC[C@@](C)(C2CC[C@]3(C)C2[C@H](O)CC2[C@@]4(C)CC[C@H](O)C(C)(C)C4[C@@H](O[C@H]4O[C@@H](CO)[C@H](O)[C@@H](O)[C@@H]4O[C@@H]4O[C@H](CO)[C@@H](O)[C@H](O)[C@H]4O)C[C@]23C)O1 (stereo in doubt)	none
CCCCOC(=O)c1ccc(NC(=O)CSc2nc3c(c(=O)[nH]2)CCC3)cc1	none (no result: IL-1B inflam inh, MCF10A rereplic, SW480 rerep)
